p53null 32C tox: kills p53 null cells at the permissive temperature; H1299-neo p53 null cells, ATP luminescence, 24 h, 32C; Potency, µM (top dose mostly 46.1 µM), usual class: cytotoxic; 55,000 compounds, 0.62% hits; AID 903; note: nearly all actives have a fitted effect of over 55% in size
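Luminescent ATP readout gave cell viability of p53-null H1299-neo cells after a 24 h compound exposure at the permissive 32C. Titrations ran up to 46 uM, and AC50s were fitted with the standard Hill equation.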
OvCa metastasis: inhibitors of ovarian cancer cell adhesion and invasion in omental model | SKOV3ip1-GFP adhesion/invasion on 3D omental model, fluorescence | Potency, µM (titrated, usually from 45.8 µM), actives largely listed as inhibitors | 46,000 compounds, 0.1% hits | AID 1963576; note: nearly all actives have a fitted effect of over 65% in size
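A 3D layer of primary human omental fibroblasts, mesothelial cells, fibronectin and collagen I, grown 48 hr, received SKOV3ip1-GFP cells in serum-free medium plus compounds at 0.36-46 umol/L. After 2 hr RT and 16 hr 37 C, fixed adherent GFP cells were counted; normalized to DMSO and tomatine.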
GPR32 ag: agonists of human resolvin D1 receptor DRV1 (GPR32); O75388; CHO-K1 GPR32 beta-arrestin PathHunter luminescence, 90 min; zero percent set by DMSO-only wells; activation, % at 76.9 µM; 48,000 compounds, 2.5% hits; AID 1346428;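 active = activation of at least 60% and not above a set upper limit, about 1 call in 100 departs from these limits; inconclusive = activation of 40% to 60%, or above that upper limit; inactive = activation under 40%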
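Using DMSO wells as EC0, agonist-induced signal was taken as chemiluminescence from beta-Gal reconstituted upon beta-arrestin recruitment to GPR32 in CHO-K1 cells after 90 min compound treatment.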
GALC G270D up: enhancers of human galactocerebrosidase G270D mutant activity in cells. P54803. 145M-Twi-hGALC-G270D cells (Twitcher mouse brain line with human GALC G270D), HMU-beta-Gal fluorescence, 48 h. Potency, µM (titrated, usually from 57.5 µM), hits mostly activators. 45,000 compounds, 0.1% hits. AID 1159614; note: nearly all actives have a fitted effect of over 65% in size
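Fluorescence readout: HMU-β-gal cleavage by mutant GALC (0.1 mM final, citrate/phosphate pH 5.2 with 1 mg/mL taurocholate), stopped with carbonate/bicarbonate plus Triton X-100. Cells: murine Twitcher 145M-Twi expressing human G270D GALC; qHTS for activators.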
NTMT1 inhibitor: NTMT1 methyltransferase inhibition. Q9BV86. 59,000 compounds, 2.5% hits. Potency, µM (highest dose often 114 µM), usual class: inhibitors. AID 1645870. NTMT1 MTase-Glo SAH luminescence, purified enzyme; note: nearly all actives have a fitted effect of over 65% in size
Target sequence (Q9BV86 whole entry, looked up): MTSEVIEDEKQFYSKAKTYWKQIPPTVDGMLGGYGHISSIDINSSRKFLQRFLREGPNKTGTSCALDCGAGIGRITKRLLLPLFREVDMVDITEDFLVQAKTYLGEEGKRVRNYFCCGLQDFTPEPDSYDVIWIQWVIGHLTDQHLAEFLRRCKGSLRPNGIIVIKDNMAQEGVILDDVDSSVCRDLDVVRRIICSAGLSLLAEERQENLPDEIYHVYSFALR
p53null 39C kill: selectivity test: cytotoxicity in p53 null cells, nonpermissive temperature. H1299 p53-null (neo) cells, 39C, ATPlite viability, 24 h. Potency, µM (titrated, usually from 46.1 µM), actives largely listed as cytotoxic. 55,000 compounds, 0.97% hits. AID 904; note: nearly all actives have a fitted effect of over 50% in size
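Temperature-shift cytotoxicity format: compound titrations on p53-null or A138V-expressing H1299 cells held 24 hr at 39C, cell ATP then measured, AC50 from Hill model.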
A number is an active result; n = inactive; u = inconclusive; x = no result shown; ! = not active in a repeat. Most compounds without a hit are left out; they make up all but 4% or so of the library. Unless noted, calls come from the whole dose curve; as a rule, active = well fitted curve in the direction sought with a large enough effect; inconclusive = small, poorly fitted or top-dose-only effect, or another doubt; inactive = no such curve, though single readings can be large; an effect the other way counts as inactive or inconclusive.

SMILES	p53null 32C tox	OvCa metastasis	GPR32 ag	GALC G270D up	NTMT1 inhibitor	p53null 39C kill
CN1C(=O)[C@@H](NC(=O)[C@H](CCC(F)(F)F)[C@H](CCC(F)(F)F)C(N)=O)N=C(c2ccccc2)c2ccccc21	x	x	x	x	n	x
COC(=O)C[C@]1(C(=O)OC)CN(C#N)N(c2ccc(Cl)cc2)C12c1ccccc1-c1ccccc12	u	x	x	x	x	n
COP(=S)(OC)SCN1C(=O)c2ccccc2C1=O	x	x	n	n	28.2µM	x
C=C1CC[C@H]2[C@@H](/C=C(\C)C(=O)[C@@]3(OC(C)=O)C[C@H](C)[C@H](OC(=O)c4ccccc4)[C@@H]3[C@H]1OC(C)=O)C2(C)C	x	x	x	x	n	x
Cc1sc2c(c1C)C(c1ccc(Cl)cc1)=N[C@@H](CC(N)=O)c1nnc(C)n1-2	x	x	x	x	n	x
Cc1oc(-c2ccc(Cl)cc2)nc1CN1CCC(C(=O)NCCCN2CCN(c3cccc(Cl)c3)CC2)CC1	n	n	n	n	79.4µM	25.1µM
Cc1cccc(NC(=O)N[C@H]2CN(C)c3ccccc3C(c3ccccc3)=N2)c1	x	x	x	x	n	x
Cc1[nH]ncc1-c1cc2nc([C@@H]3CC4CCN3CC4)[nH]c(=O)c2s1	x	x	x	x	n	x
C=C[C@H]1CN2CCC1C[C@@H]2[C@@H](O)c1ccnc2ccccc12 (some centres undefined)	x	x	x	x	n	x
C/C=C(\C)C(=O)N[C@@H](c1ccccc1)[C@@H](O)C(=O)O[C@H]1C[C@@]2(O)[C@@H](OC(=O)c3ccccc3)[C@@H]3[C@]4(OC(C)=O)CO[C@@H]4C[C@H](O)[C@@]3(C)C(=O)[C@H](OC(C)=O)C(=C1C)C2(C)C	x	x	x	x	n	x
CCOc1ccc(C(=O)Nc2cccc(C(=O)OCc3cc(=O)n4nc(C5CC5)sc4n3)c2)cc1	n	n	n	n	n	u
COc1cccc(NC(=O)c2ccc3c(=O)n4nc(Nc5ccccc5OC)sc4nc3c2)c1	n	n	n	n	79.4µM	n
CC(C)[C@H](NC(=O)c1nn(Cc2ccc(F)cc2)c2ccccc12)C(N)=O	x	x	x	x	n	x
COC[C@H]1OC(=O)c2coc3c2[C@@]1(C)C1=C(C3=O)[C@@H]2CC[C@H](O)[C@@]2(C)C[C@H]1OC(C)=O	x	x	x	x	n	x
CCCCCCCCCC(CC)c1ccc(S(=O)(=O)O)cc1 (centres undefined)	x	x	101.1	n	10µM	x
Cc1ccc(-c2nc(CN3C(=O)CN=C(c4ccccc4)c4cc(Cl)ccc43)c(C)o2)cc1	n	n	n	n	n	n
N#Cc1cn([C@@H]2O[C@H](CO)[C@H](O)[C@@H]2O)c2ncnc(N)c12	x	x	x	x	8.91µM	x
C[C@]12CC[C@H](O)C[C@@H]1CC[C@@H]1[C@@H]2CC[C@]2(C)[C@@H](C3=CC(=O)OC3)CC[C@]12O	x	x	x	x	n	x
CC(=O)c1cccc(NC(=O)c2cc3c(s2)-c2c(C)cccc2OC3)c1	10µM	n	u	n	n	u
COC(=O)[C@@H]1[C@@H](C(=O)OC)C2(c3ccccc3-c3ccccc32)N(c2ccc(Cl)cc2)N1C#N	22.4µM	x	x	x	x	u
COc1cc(C)[nH]c(=O)c1CNC(=O)c1c(C)n([C@H](C)C2CCOCC2)c2ccccc12	x	x	x	x	n	x
CCOc1ccc(NC(=O)CSc2oc(-c3ccccc3)nc2S(=O)(=O)c2ccc(Cl)cc2)cc1	u	n	n	n	n	10µM
COC(=O)[C@]12CCCC(C)(C)C1CCc1cc(C(C)C)c(O)c(O)c12 (some centres undefined)	x	x	x	x	n	x
O=C(O)c1nn(Cc2ccc(Cl)cc2Cl)c2ccccc12	x	n	64.0!	n	u	x
COc1ccsc1CNCC[C@@]1(c2ccccn2)CCOC2(CCCC2)C1	x	x	x	x	n	x
CCCCCCCCCCCCCCCC[N+](C)(C)C	x	x	n	n	25.1µM	x
Cc1cc(SCc2sc(-c3ccc(C(F)(F)F)c(F)c3)nc2C)ccc1OCC(=O)O	x	n	x	x	70.8µM!	x
COc1cc(C)[nH]c(=O)c1CNC(=O)c1c(C)n([C@H](C)C2CCN(CC(F)(F)F)CC2)c2ccccc12	x	x	x	x	n	x

Bioassay records (PubChem)
